We go through eight sequences from PMC7862700, “An all-to-all approach to the identification of sequence-specific readers for epigenetic DNA modifications on cytosine”.

Assay in all cases: DAPPL (digital affinity profiling via proximity ligation, sequencing); 10 mM Tris-HCl pH 7.5, 50 mM NaCl, 1 mM DTT, 4% glycerol, room temperature, 30 min; GST-TFs on glutathione beads, 16-mer random dsDNA library, 0.1% formaldehyde crosslink after washing; high values mean tight binding
Common to all, as to details: protein: recombinant; tags: N-terminal GST; dsDNA, one strand shown

Test [1] deals with T1, ERF (Homo sapiens, UniProt P50548 1-548).
T1 sequence: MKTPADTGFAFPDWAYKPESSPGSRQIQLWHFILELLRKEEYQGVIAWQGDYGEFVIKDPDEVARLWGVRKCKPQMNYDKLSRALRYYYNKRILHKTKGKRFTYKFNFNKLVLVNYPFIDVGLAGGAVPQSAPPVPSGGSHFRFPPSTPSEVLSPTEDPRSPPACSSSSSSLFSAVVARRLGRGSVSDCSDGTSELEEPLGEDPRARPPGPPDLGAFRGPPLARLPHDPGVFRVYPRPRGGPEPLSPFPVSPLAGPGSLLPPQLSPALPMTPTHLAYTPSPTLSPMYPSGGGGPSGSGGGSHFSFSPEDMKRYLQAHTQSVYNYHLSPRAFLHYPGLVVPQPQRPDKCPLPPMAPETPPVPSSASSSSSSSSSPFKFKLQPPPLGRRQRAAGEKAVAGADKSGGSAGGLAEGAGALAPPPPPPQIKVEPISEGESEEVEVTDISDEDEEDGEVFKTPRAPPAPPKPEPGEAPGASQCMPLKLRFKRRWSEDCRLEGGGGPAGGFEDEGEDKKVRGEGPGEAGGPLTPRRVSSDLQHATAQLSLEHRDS
In short, it runs like this: (§1)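 Human transcription factors carrying a GST fusion were produced in yeast, bound to glutathione beads, tagged with DNA barcodes and pooled together with a tag-only sample. Each pool was held with 200 nmole of a random double-stranded 16-mer DNA library in Tris/NaCl/DTT/glycerol buffer for 30 min at room temperature, then washed, crosslinked in 0.1% formaldehyde, proximity-ligated with BsaI/T4 ligase (1 h, 37 °C), PCR-amplified and sequenced on an Illumina NextSeq500. Binding signal is the read frequency of each hexamer for a given factor divided by its frequency in the tag-only sample.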

Test [2] concerns the target T2, ETV3L (Homo sapiens, UniProt Q6ZN32 1-361).
T2 sequence: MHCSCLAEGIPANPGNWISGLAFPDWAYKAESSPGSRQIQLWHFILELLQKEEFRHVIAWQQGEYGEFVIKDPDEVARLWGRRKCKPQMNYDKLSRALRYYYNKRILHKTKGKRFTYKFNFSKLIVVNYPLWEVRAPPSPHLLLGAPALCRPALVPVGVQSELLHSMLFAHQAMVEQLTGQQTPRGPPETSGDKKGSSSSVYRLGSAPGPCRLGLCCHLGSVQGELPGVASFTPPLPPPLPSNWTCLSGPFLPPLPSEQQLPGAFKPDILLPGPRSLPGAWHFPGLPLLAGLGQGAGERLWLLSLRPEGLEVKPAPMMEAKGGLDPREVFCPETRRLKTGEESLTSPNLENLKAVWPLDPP
An outline of the steps:
as §1

Test [3] addresses T3, ETS2 (Homo sapiens, UniProt P15036 1-469).
T3 sequence: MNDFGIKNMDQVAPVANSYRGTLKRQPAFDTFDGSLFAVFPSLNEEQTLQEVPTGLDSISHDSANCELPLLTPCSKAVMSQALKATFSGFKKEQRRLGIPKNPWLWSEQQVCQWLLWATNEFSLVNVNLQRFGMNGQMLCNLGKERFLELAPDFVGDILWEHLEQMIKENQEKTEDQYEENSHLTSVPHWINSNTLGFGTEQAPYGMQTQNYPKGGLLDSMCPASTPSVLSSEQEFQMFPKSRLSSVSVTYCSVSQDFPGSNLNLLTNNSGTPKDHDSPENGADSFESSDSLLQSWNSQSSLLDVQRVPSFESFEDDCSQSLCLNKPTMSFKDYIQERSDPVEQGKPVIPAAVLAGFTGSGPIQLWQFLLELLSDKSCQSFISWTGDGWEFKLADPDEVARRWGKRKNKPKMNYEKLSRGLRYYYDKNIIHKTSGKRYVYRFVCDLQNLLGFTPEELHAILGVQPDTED
In short, it runs like this: as §1

In test [4] the target is T4, SPDEF (Homo sapiens, UniProt O95238 1-335).
T4 sequence: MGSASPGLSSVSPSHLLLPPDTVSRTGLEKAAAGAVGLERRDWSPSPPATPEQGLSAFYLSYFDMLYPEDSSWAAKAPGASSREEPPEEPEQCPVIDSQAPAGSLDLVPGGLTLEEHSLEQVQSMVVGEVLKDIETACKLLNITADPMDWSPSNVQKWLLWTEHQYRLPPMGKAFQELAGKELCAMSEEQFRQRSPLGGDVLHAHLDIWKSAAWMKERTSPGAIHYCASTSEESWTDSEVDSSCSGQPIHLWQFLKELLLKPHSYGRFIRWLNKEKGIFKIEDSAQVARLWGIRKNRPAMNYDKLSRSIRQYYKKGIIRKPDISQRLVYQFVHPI
In short, it runs like this:
as §1

Test [5] has as its target T5, ETV7 (Homo sapiens, UniProt Q9Y603 1-341).
T5 sequence: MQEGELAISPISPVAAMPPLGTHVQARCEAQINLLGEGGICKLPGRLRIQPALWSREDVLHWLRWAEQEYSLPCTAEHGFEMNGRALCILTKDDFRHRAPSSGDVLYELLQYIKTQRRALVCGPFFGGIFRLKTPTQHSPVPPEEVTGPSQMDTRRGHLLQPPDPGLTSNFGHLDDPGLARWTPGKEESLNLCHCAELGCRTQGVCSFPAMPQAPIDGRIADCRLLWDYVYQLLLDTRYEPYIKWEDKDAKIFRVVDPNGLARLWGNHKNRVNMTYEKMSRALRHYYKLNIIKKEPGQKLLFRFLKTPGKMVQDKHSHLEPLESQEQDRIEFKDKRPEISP
In short, it runs like this:
as §1

The target in test [6] is T6, ELF5 (Homo sapiens, UniProt Q9UKW6-2 1-255).
T6 sequence: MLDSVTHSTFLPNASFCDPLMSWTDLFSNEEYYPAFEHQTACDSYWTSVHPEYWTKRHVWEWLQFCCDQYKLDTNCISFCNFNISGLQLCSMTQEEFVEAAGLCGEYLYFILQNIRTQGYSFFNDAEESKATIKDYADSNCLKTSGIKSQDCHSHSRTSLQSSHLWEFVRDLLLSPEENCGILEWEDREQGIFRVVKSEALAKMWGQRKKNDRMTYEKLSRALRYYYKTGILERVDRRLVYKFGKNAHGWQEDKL
In short, it runs like this:
as §1

The target of test [7] is T7, ETV3 (Homo sapiens, UniProt P41162-2 1-143).
T7 sequence: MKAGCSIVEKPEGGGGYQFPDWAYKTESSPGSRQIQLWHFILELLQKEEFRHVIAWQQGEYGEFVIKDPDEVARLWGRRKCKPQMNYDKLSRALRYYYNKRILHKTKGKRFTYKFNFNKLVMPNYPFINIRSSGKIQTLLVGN
An outline of the steps: as §1

In test [8] the target is ETV6 (Homo sapiens, UniProt P41212 1-452). An outline of the steps:
as §1

ETV6, sequence (P41212 whole entry): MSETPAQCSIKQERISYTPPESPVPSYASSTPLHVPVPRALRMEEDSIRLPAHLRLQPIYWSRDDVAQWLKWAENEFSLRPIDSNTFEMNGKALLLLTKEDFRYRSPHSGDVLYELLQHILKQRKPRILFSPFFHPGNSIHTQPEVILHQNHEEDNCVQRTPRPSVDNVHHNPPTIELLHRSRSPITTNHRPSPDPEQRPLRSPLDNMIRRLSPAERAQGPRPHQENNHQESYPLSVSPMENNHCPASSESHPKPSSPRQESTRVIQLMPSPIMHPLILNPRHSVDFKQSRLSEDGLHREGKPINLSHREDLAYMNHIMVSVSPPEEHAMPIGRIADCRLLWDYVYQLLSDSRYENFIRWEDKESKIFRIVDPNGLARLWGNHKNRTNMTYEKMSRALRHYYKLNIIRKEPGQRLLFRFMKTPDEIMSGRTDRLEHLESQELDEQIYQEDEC

Regarding TACACC, the binding signal in test [1] is 1.21 fold enrichment (6-mer frequency, TF over GST control); in test [2], 1.17 fold enrichment (6-mer frequency, TF over GST control); in test [3], 1.1 fold enrichment (6-mer frequency, TF over GST control); in test [4], 1.24 fold enrichment (6-mer frequency, TF over GST control); in test [5], 1.13 fold enrichment (6-mer frequency, TF over GST control); in test [6], 1.18 fold enrichment (6-mer frequency, TF over GST control). Further, the binding signal in test [7] is 1.18 fold enrichment (6-mer frequency, TF over GST control); in test [8], 1.15 fold enrichment (6-mer frequency, TF over GST control).

Turning to CTTATT, the binding signal in test [1] was 1.44 fold enrichment (6-mer frequency, TF over GST control); in test [2], 1.5 fold enrichment (6-mer frequency, TF over GST control); in test [3], 1.51 fold enrichment (6-mer frequency, TF over GST control); in test [4], 1.54 fold enrichment (6-mer frequency, TF over GST control); in test [5], 1.43 fold enrichment (6-mer frequency, TF over GST control); in test [6], 1.42 fold enrichment (6-mer frequency, TF over GST control). The binding signal in test [7] was 1.31 fold enrichment (6-mer frequency, TF over GST control); in test [8], 1.48 fold enrichment (6-mer frequency, TF over GST control).

On to TTGTCT, for which the binding signal in test [1] was 1.16 fold enrichment (6-mer frequency, TF over GST control); in test [2] it was 1.18 fold enrichment (6-mer frequency, TF over GST control); in test [3], 1.22 fold enrichment (6-mer frequency, TF over GST control); in test [4], 1.22 fold enrichment (6-mer frequency, TF over GST control); in test [5], 1.33 fold enrichment (6-mer frequency, TF over GST control); in test [6], 1.26 fold enrichment (6-mer frequency, TF over GST control). The binding signal in test [7] is 1.23 fold enrichment (6-mer frequency, TF over GST control); in test [8], 1.13 fold enrichment (6-mer frequency, TF over GST control).

Regarding ACTCAA, the binding signal in test [1] is 1.16 fold enrichment (6-mer frequency, TF over GST control); in test [2], 1.21 fold enrichment (6-mer frequency, TF over GST control); in test [3] it was 1.23 fold enrichment (6-mer frequency, TF over GST control); in test [4] it was 1.16 fold enrichment (6-mer frequency, TF over GST control); in test [5], 1.05 fold enrichment (6-mer frequency, TF over GST control); in test [6] it was 1.15 fold enrichment (6-mer frequency, TF over GST control). The binding signal in test [7] is 1.13 fold enrichment (6-mer frequency, TF over GST control); in test [8] it was 1.26 fold enrichment (6-mer frequency, TF over GST control).

TCCCTA: the binding signal in test [1] is 1.43 fold enrichment (6-mer frequency, TF over GST control); in test [2] it was 1.39 fold enrichment (6-mer frequency, TF over GST control); in test [3], 1.32 fold enrichment (6-mer frequency, TF over GST control); in test [4], 1.4 fold enrichment (6-mer frequency, TF over GST control); in test [5], 1.16 fold enrichment (6-mer frequency, TF over GST control); in test [6], 1.67 fold enrichment (6-mer frequency, TF over GST control). Besides, the binding signal is 1.38 fold enrichment (6-mer frequency, TF over GST control) in test [7] and 1.17 fold enrichment (6-mer frequency, TF over GST control) in test [8].

As to GCCTTA, the binding signal is 1.15 fold enrichment (6-mer frequency, TF over GST control) in test [1]; 1.04 fold enrichment (6-mer frequency, TF over GST control) in test [2]; 1.15 fold enrichment (6-mer frequency, TF over GST control) in test [3]; 1.12 fold enrichment (6-mer frequency, TF over GST control) in test [4]; 1.18 fold enrichment (6-mer frequency, TF over GST control) in test [5]; 1.14 fold enrichment (6-mer frequency, TF over GST control) in test [6]. Further, the binding signal in test [7] is 1.08 fold enrichment (6-mer frequency, TF over GST control); in test [8], 1.07 fold enrichment (6-mer frequency, TF over GST control).

In the case of TTACGG, the binding signal in test [1] is 1.36 fold enrichment (6-mer frequency, TF over GST control); in test [2], 1.22 fold enrichment (6-mer frequency, TF over GST control); in test [3] it was 1.43 fold enrichment (6-mer frequency, TF over GST control); in test [4], 1.32 fold enrichment (6-mer frequency, TF over GST control); in test [5], 1.16 fold enrichment (6-mer frequency, TF over GST control); in test [6], 1.32 fold enrichment (6-mer frequency, TF over GST control). The binding signal in test [7] was 1.17 fold enrichment (6-mer frequency, TF over GST control); in test [8], 1.26 fold enrichment (6-mer frequency, TF over GST control).

Turning to TCACTG, the binding signal is 1.17 fold enrichment (6-mer frequency, TF over GST control) in test [1]; 1.4 fold enrichment (6-mer frequency, TF over GST control) in test [2]; 1.28 fold enrichment (6-mer frequency, TF over GST control) in test [3]; 1.16 fold enrichment (6-mer frequency, TF over GST control) in test [4]; 1.3 fold enrichment (6-mer frequency, TF over GST control) in test [5]; 1.17 fold enrichment (6-mer frequency, TF over GST control) in test [6]. Moreover, the binding signal in test [7] is 1.16 fold enrichment (6-mer frequency, TF over GST control); in test [8], 1.2 fold enrichment (6-mer frequency, TF over GST control).
